From PubChem BioAssay
RAD52 inh = RAD52 DNA annealing inhibitors, primary screen, biochemical, FRET, single point, set 2 | DNA repair protein RAD52 homolog (Homo sapiens), P43351 | recombinant RAD52 DNA annealing, FRET fluorescence | inhibition, % at 18.7 µM | actives 0.46% (n = 360,000) | AID 651710, 2012;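 active means every replicate showing at least 50% inhibition; inconclusive means mean inhibition at least 50% but not in every replicate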
MLL AF4-AF9 inh = inhibitors of AF4 peptide binding to AF9, primary screen, biochemical, AlphaScreen, biotin-AF4 peptide, FLAG-AF9, single point; Protein AF-9 (Homo sapiens), P42568; inhibition, % at 10 µM; actives 0.47% (n = 350,000); AID 651704, 2012;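 active means every replicate reaching a set inhibition limit, whatever the replicate mean, cut at about 25% in these data; inconclusive means mean inhibition reaches that limit but some replicates miss it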
Target sequence (P42568 whole entry, looked up): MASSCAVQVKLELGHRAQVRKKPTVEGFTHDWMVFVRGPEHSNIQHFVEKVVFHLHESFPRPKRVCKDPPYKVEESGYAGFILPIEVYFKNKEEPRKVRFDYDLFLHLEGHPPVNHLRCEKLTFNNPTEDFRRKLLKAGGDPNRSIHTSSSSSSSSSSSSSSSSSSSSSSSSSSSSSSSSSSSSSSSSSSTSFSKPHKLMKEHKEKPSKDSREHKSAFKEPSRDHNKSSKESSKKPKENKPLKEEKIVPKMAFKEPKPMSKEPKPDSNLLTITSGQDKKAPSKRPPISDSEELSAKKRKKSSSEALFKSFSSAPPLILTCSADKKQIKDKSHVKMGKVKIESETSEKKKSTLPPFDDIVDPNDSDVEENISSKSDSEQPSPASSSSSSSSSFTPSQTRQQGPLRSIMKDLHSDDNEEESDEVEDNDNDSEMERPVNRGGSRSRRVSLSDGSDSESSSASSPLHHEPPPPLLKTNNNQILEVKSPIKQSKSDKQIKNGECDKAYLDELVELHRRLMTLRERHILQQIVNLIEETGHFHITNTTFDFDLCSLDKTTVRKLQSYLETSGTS
GSIS activator = GLuc luminescence reporter in INS-1E cells, primary screen for activators of glucose-dependent secretion of insulin; INS-1E GLuc reporter insulin secretion, 2-3 h; activation, % at 16.6 µM; actives 0.61% (n = 370,000); AID 743287, 2014;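 active means lowest replicate activation of at least 40%, so every replicate reaches that level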
RAD54 branch = inhibitors of human RAD54 branch migration, primary screen, biochemical, fluorescence, single point; DNA repair and recombination protein RAD54-like (Homo sapiens), Q92698; RAD54 Holliday junction branch migration, FAM/BHQ fluorescence; inhibition, % at 10.4 µM; actives 0.14% (n = 360,000);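 active means mean normalized replicate activity at least 40 and at least half of replicates scoring 40 or more; inconclusive means only one of the two criteria met; inactive means mean below 40 and under half of replicates reaching 40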;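 further: inhibitors cause a drop in the FAM fluorescence signal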
dFosB activator = activators of delta FosB homodimer, primary screen, biochemical, fluorescence polarization, TAMRA-CDK5 oligo, single point. Protein FosB (Mus musculus), P13346. purified delta FosB; percent of positive-control signal above neutral wells. actives 0.99% (n = 340,000). AID 493131, 2011. activation, % at 25 µM;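 active means mean activation above about 17%, with every replicate also reaching it, limit read from the data, passing the limit was not always enough; inconclusive means only one of the two conditions met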
DENV2 CPE = inhibitors of DENV2 cytopathic effect, primary screen, cell-based, plate reader, single concentration; DENV2-infected cells, cytopathic effect rescue; actives 1.7% (n = 350,000); CPE inhibition, % at 9.99 µM; in the data active means CPE inhibition above about 20%, passing the limit was not always enough; inconclusive means no clear call, values can overlap the other calls; tested in BHK-21 cells
DNA binder FP = DNA-binding compounds via dye displacement, dose response, artefact control for RAD52 inhibitor project, biochemical, fluorescence polarization, cherry-pick; shares compounds with RAD52 inh; actives 8% (n = 1,000); AC50, µM; Salmon sperm DNA/acridine orange FP displacement;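 active means fitted half-maximal concentration for signal loss at or below twice the highest dose tested, in every separate run, actives reach about 64 µM in these data; inconclusive means runs disagree, or flat partial signal loss, or poor fit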
Numbers stand for hits; n = inactive; u = inconclusive; x = not tested or not shown. Sampled rows, rich in hits. Any-hit rate of the full collection: about 3.1%.

SMILES	RAD52 inh	MLL AF4-AF9 inh	GSIS activator	RAD54 branch	dFosB activator	DENV2 CPE	DNA binder FP
C[C@@H]1CCCCO[C@@H](CN(C)Cc2ccc(C(F)(F)F)cc2)[C@H](C)CN([C@H](C)CO)C(=O)c2cc(NS(=O)(=O)c3ccccc3)ccc2O1	n	n	n	n	x	n	x
COCC(=O)Nc1ccc2c(c1)C(=O)N(C)[C@@H]1CC[C@@H](CC(=O)NCC3CCCCC3)O[C@H]1CO2	n	n	n	n	x	n	x
CN1/C(=C/C=C/c2n(C)c3cc([N+](=O)[O-])c([N+](=O)[O-])cc3[n+]2C)C(C)(C)c2ccccc21	61	55	n	n	x	n	38µM
Cc1cc(C)c(NC(=O)Cn2nc(-c3ccccc3)nc2-c2ccccc2)c(C)c1	n	n	n	x	n	n	x
CCN(CC)CCNC(=O)c1cc2c(-c3cccc(OC)c3)nn(C)c2s1	68	n	n	x	n	n	n
O=C(Nc1ccccc1Cl)c1cc(C2CCCCN2C(=O)OCCF)on1 (stereo not drawn)	n	n	n	n	x	n	x
Cc1noc(C)c1S(=O)(=O)Nc1ccc2c(c1)CC(=O)N([C@@H](C)CO)C[C@H](C)[C@H](CN(C)C(=O)NC1CCCCC1)O2	n	n	n	n	x	n	x
CN(C)CC(=O)N[C@H]1CC[C@H](CCn2cc(C3CC3)nn2)O[C@H]1CO	n	n	n	n	x	n	x
O=C1/C(=C\c2ccccc2)CN(C(=O)CCN2CCCCC2)C/C1=C/c1ccccc1	55	n	n	x	n	n	n
COc1ccc(OC)c(NC(=O)CSc2nnnn2-c2ccc3c(c2)OCO3)c1	n	n	n	n	n	n	x
CC/C(=N\O)c1c(O)c2c(n(-c3ccccc3)c1=O)CCCC2	54	n	x	x	n	n	n
COc1ccccc1S(=O)(=O)N1C[C@@H]2N[C@H](C1)C2c1ccc(-c2ccccc2)cc1 (stereo partly drawn)	n	n	n	x	x	u	x
C=CC[N@@+]12CC[C@]34c5ccccc5N5/C=C6\C7N(/C=C(\C53)[C@@H](C[C@@H]41)/C(=C/CO)C2)c1ccccc1[C@@]71CC[N@@+]2(CC=C)C/C(=C\CO)[C@@H]6C[C@@H]12 (stereo partly drawn)	69	n	n	n	n	n	n
CO[C@H]1CN(C)C(=O)c2ccc(NC(=O)C3CCOCC3)cc2OC[C@H](C)N(C(=O)c2ccccc2)C[C@@H]1C	x	x	n	x	x	x	x
COc1cccc(NC(=O)CSc2nc3c(sc4ccccc43)c(=O)n2CCN(C)C)c1	74	n	n	x	n	n	n
O=C(Cc1ccccc1)Nc1ccccc1C(=O)Nc1ccc(C(=O)O)cc1	n	n	n	n	n	n	x
Cc1cc(N2CCNC[C@@H]2C)ccc1N1CCN(Cc2ccccc2)[C@@H](C)C1	51	x	x	x	x	n	n
Cn1ccc2c(N(Cc3ccccc3)Cc3ccccc3)cc3c(c21)C1CCC3C1 (stereo not drawn)	n	n	n	n	x	n	x
Cc1csc(N2CCN(c3cc4c(cc3Cl)nc(-c3ccncc3)n4CCCN3CCCC3)CC2)n1	98	n	x	n	n	x	n
CN1CCN(c2ccc(NC(=O)c3ccc(-c4cccc([N+](=O)[O-])c4)o3)cc2)CC1	58	n	n	x	n	n	n
CN1CCN(CC(O)COc2ccc(C34CC5CC(CC(C5)C3)C4)cc2)CC1 (stereo not drawn)	56	n	n	n	n	n	n
CN(C)CCOC(=O)c1ccc2[nH]c3c(c2c1)CSCC3	99	n	n	x	28	n	n
OC(c1ccccc1)(c1ccccc1)C1CCN(CCCOc2ccc3c(c2)CCCC3)CC1	51	n	762	x	x	n	n
COc1ccc(NC(=O)c2cc([N+](=O)[O-])ccc2NC(=O)CNCc2ccccn2)c(OC)c1	n	n	n	n	n	n	x
